The record followed here is PubChem BioAssay AID2685 (National Center for Advancing Translational Sciences (NCATS), 2010).

Among all 320,000 compounds or so, about 2,100 (0.66%) were called active. Not shown: some 53% with an inconclusive outcome. Calls follow the shape of the dose curve; as a rule, active = well fitted inhibition curve with a large enough effect in the signal ratio, with a control signal flat (not every such curve was filed as active); inconclusive = small, poorly fitted or top-dose-only effect, or effect the other way, or a change in a side signal; inactive = flat fitted curve, though single readings scatter; the % refers to the signal ratio. Only a selection was taken, and actives are over-represented in it overall.
Potency is read from the fitted curve at half-maximal effect.

The experiment can be described thus: qHTS Assay for Lipid Storage Modulators in Drosophila S3 Cells.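 As to cell number change: cells counted by Cell Tracker Red CMTPX staining in the red channel.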 As to lipid storage change, negative = inhibition: % is scaled to controls: 0 for no effect and ±100 for the full control effect. To be noted: BODIPY lipid droplet fluorescence, 18-24 h, cells fed with added oleic acid; cell number change: measured here: cell count max response; series mostly up to 46.1 µM; lipid storage change, negative = inhibition: at the top concentration. The method, boiled down: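 Drosophila S3 cells loaded with oleic acid (400 uM, as added) and compounds at several concentrations; lipid droplets imaged by 488-nm laser-scanning cytometry, 500–530 nm intensity and object ratio to cell channel. Percent activity normalized to 20 uM Triacsin C.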
A general note: In qHTS, concentration-response curves come from the screen itself.
Consider `CN(C)C(=O)N1CCN(C(=O)N2CCOCC2)CC1`, for which the molecule was classed as inactive and the cell number change is 3.54%. `O=C(COc1ccccc1)NCC1CCCO1` (stereo not given): the call was inactive and the cell number change was determined as -0.966%. Regarding `NC(=O)C1CCN(C(=O)CSc2nc3ccccc3s2)CC1`, the Potency was 16.4 µM (active) and the cell number change was 5.89%. Turning to `CC1=C(C)CC(C(=O)Nc2ccc3c(c2)OCO3)C(C(=O)O)C1` (stereo not given), the “lipid storage change, negative = inhibition” value was 14.7% (inactive) and the cell number change worked out at -0.481%. With `CCCNC(=O)C1CCC(CNS(=O)(=O)c2cccc3nsnc23)CC1` (stereo not given), the “lipid storage change, negative = inhibition” value is -7.4% (inactive). Regarding `Cc1ccccc1NC(=O)C(=O)Nc1ccccc1C`, the “lipid storage change, negative = inhibition” value is 7.41% (inactive) and the cell number change worked out at 0.926%.

Consider `O=C(CN(Cc1ccc(F)cc1)S(=O)(=O)c1ccccc1)N1CCCCC1`, for which the call was inactive and the cell number change worked out at -14.4%. Consider `CCOC(=O)c1cc(-c2ccccc2)nn1Cc1cc(C)no1`, for which the “lipid storage change, negative = inhibition” value is -32.4% (inactive) and the cell number change is -24%. In the case of `CC(C)(C)c1ccc(/C=C/C(=O)O)s1`, the “lipid storage change, negative = inhibition” value is -12.3% (inactive) and the cell number change is 0.873%.

Turning to `CC(=O)NC1(C(F)(F)F)C(=O)Nc2c1c(=O)n(C)c(=O)n2C` (stereo not given), the “lipid storage change, negative = inhibition” value was -1.58% (inactive) and the cell number change turned out to be -13.1%. Regarding `COc1ccc(N2CCN(C(=O)CN3C(=O)NC4(CCCCCC4)C3=O)CC2)cc1`, the Potency is 5.8 µM (active) and the cell number change was determined as -6.83%.

As for `Cc1ccc(S(=O)(=O)N2CCOCC2)cc1NC(=O)COC(=O)CCC(=O)c1ccc(F)cc1`, the “lipid storage change, negative = inhibition” value is 17% (inactive) and the cell number change is 14.2%.

Consider `O=C(CSc1n[nH]c(-c2cc(Cl)ccc2Cl)n1)NCCN1C(=O)CSC1=O`, for which the Potency was 18.4 µM (active) and the cell number change was -24.6%. As to `CC(=O)NC12CC3CC(C1)CC(C(=O)Nc1nc4ccc(F)cc4s1)(C3)C2`, the molecule was classed as inactive and the cell number change was -27.9%.

With `CCCCN1C(=O)/C(=c2\sc3nc(=O)c(-c4ccccc4)nn3c2=O)c2ccccc21`, the “lipid storage change, negative = inhibition” value is -21.2% (inactive) and the cell number change came out at -10.9%. As to `COc1ccccc1NC(=O)NCCN1CCCCC1`, the “lipid storage change, negative = inhibition” value is -2.26% (inactive) and the cell number change turned out to be 6.08%. On to `Cc1cc(C(=O)NNC(=S)NCc2ccco2)nn1C`, for which the “lipid storage change, negative = inhibition” value was 24.4% (inactive). Take `OCCN(Cc1ccccc1)Cc1cccc(F)c1`: the “lipid storage change, negative = inhibition” value was 4.72% (inactive) and the cell number change amounted to -7.51%. As for `COc1ccc2c(c1)[C@H]1[C@H](CO2)[C@H](c2ccccc2)[C@]2(C)C(=O)Nc3ccccc3C(=O)N12`, the “lipid storage change, negative = inhibition” value is 7.61% (inactive) and the cell number change was -2.57%. Consider `COc1ccc(/C=C2\SC(=O)N(CCNC(=O)C3CC4C=CC3C4)C2=O)cc1` (stereo not given), for which the “lipid storage change, negative = inhibition” value is 22.3% (inactive). As for `Cc1ccc(NC(=O)c2cccc(N3C(=O)C4C5CCC(C5)C4C3=O)c2)c(C)c1` (stereo not given), the “lipid storage change, negative = inhibition” value is -15.1% (inactive) and the cell number change turned out to be 26.1%. Turning to `CCOc1ccc(CCNC(=O)c2cccc(S(=O)(=O)N3CCN(C(C)=O)CC3)c2)cc1OCC`, the “lipid storage change, negative = inhibition” value was -10.5% (inactive) and the cell number change was determined as -4.38%. Consider `O=c1c2cc3c(nc2[nH]c(=S)n1-c1ccccc1)CCCC3`, for which the “lipid storage change, negative = inhibition” value was -3.75% (inactive) and the cell number change is 8.9%. As to `CCC(C)C(NC(=O)OCc1ccccc1)C(=O)NC(Cc1ccc(O)cc1)C(=O)OC` (stereo not given), the “lipid storage change, negative = inhibition” value is 4.97% (inactive) and the cell number change was 15.2%. With `Cc1oc(/N=C/c2ccccc2O)c(C#N)c1C`, the molecule was classed as inactive and the cell number change was determined as -11.3%. On to `CCOC(=O)C1CCN(CC(O)COCc2ccc3c(c2)OCO3)CC1` (stereo not given), for which the “lipid storage change, negative = inhibition” value is 6.44% (inactive). Regarding `CCc1ccccc1NC(=O)c1cnc2n(c1=O)CCS2`, the call was inactive and the cell number change was found to be -5.43%.

As for `CC(C)(C)c1cc(C(=O)NNc2cc(C(F)(F)F)ccc2Cl)n(Cc2ccccc2)n1`, the Potency was 25.9 µM (active) and the cell number change was -27.1%. On to `CC(C)(C)c1ccc(C(=O)NC(=S)N2CCOCC2)cc1`, for which the cell number change was found to be 8.33% and the outcome was “inactive [at 0.369 µM]”. Consider `N#CCN1CCC/C1=C\[N+](=O)[O-]`, for which the “lipid storage change, negative = inhibition” value is 4.55% (inactive) and the cell number change was 11.9%. Consider `Cc1cccc(CS(=O)(=O)c2ncc(Cl)c(C(=O)NCc3ccc4c(c3)OCO4)n2)c1`, for which the Potency was 6.51 µM (active). Regarding `O=S(=O)(c1ccccc1)n1ccc2ccccc21`, the “lipid storage change, negative = inhibition” value was 14.7% (inactive) and the cell number change is -15.8%. As for `C/C(=N\NC(=O)c1c(C)nc2ccccn12)c1ccco1`, the “lipid storage change, negative = inhibition” value was -0.446% (inactive) and the cell number change is -20.6%.

With `Cc1c(OC(C)C(=O)NCC(O)c2ccccc2)ccc2c3c(c(=O)oc12)CCCC3` (stereo not given), the Potency was 29.1 µM (active) and the cell number change is 9.43%. On to `C=CCN(Cc1nc(-c2ccccc2)no1)C(=O)c1ccoc1C`, for which the “lipid storage change, negative = inhibition” value was -4.28% (inactive) and the cell number change turned out to be 33.5%. For the molecule `O=C(CCN1CCCCC1)Nc1cccc(Cl)c1`, the Potency was 25.9 µM (active) and the cell number change is -28.1%. `COc1ccc(C(=O)c2sc(Nc3ccccc3)c(C(=O)Nc3ccc(OC)c(OC)c3)c2N)cc1`: the “lipid storage change, negative = inhibition” value was 9.9% (inactive) and the cell number change was -20%. Consider `COc1ccc(/C(C)=N/NC(=S)NCCc2ccccc2)cc1`, for which the result was inactive. In the case of `Cc1ccc(-n2nc3c(c2NC(=O)CC(C)C)CS(=O)C3)cc1` (stereo not given), the “lipid storage change, negative = inhibition” value was 12.5% (inactive) and the cell number change is -3.89%. The corresponding values for `Cc1cccc(-c2nc3sc(C)cc3c(=O)o2)c1` are -0.0238% (inactive) and 1.66%. The corresponding values for `O=C(COc1ccccc1)NNC(=S)NC(=O)c1ccc(Cl)cc1Cl` are 3.86% (inactive) and -11.7%.

With `COc1ccc(/C=C2/N=C(SC3CCOC3=O)N(c3cccc(OC)c3)C2=O)cc1` (stereo not given), the “lipid storage change, negative = inhibition” value is -2.83% (inactive) and the cell number change was determined as -7.72%.

Regarding `Cc1cc(NC(C)C)n2c(nc3ccccc32)c1C#N`, the Potency is 16.4 µM (active) and the cell number change came out at -88.9%.

`COCCN1C(=O)N[C@H](c2cccc(C(F)(F)F)c2)C(C(=O)OC)=C1C`: the outcome was inactive and the cell number change was 3.4%. For the molecule `O=C(CN1CCCCC1)Nc1cccc(Br)c1`, the Potency was 23.1 µM (active) and the cell number change was -14.8%. On to `O=C(C1CC(=O)N(c2ccccc2)C1)N1CCN(C2=NS(=O)(=O)c3ccccc32)CC1` (stereo not given), for which the molecule was called inactive.
